Test results: PubChem BioAssay (NCI)
Several values for one entry are separate records, joined by “and”; a condition that tells them apart may be missing. Identical values can stand only once. Compounds without any hit were thinned out: in the full panel of roughly 83,000, 20% have a hit.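 Cells were grown in 96-well plates and exposed to the test compound at a single concentration for 48 hours; results are reported as percent growth, with values below 10 considered active.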 Unmarked numbers belong to inactive results. Activity calls are given as the source filed them.

Each molecule was assayed on HL-60(TB) leukemia (assay: NCI-60 one-dose screen, 48 h (100 = growth as untreated, 0 = no growth, -100 = all killed)). Conditions: 10 µM unless noted.

SMILES	growth
CCCCCC(/C=N\NC(=S)N/N=C/C(=C/c1ccccc1)CCCCC)=C\c1ccccc1	68.8%
CC(C)=CCc1cc2c(cc1O)C1=C(C(=O)C3=C(NCCS3(=O)=O)C1=O)C(C=C(C)C)O2 (stereo not given)	-35.2% (active)
O=C1CCC(NC(=S)Nc2ccccc2)N1 (stereo not given)	99.2%
O=C(Nc1ccc(Cl)cc1)c1cc2ccccc2cc1O	-8.5% (active) and -29.4% (active)
COc1cc(Nc2ccnc3ccc(Br)cc23)cc(OC)c1OC	24.8%
Nc1c(C(=O)c2ccc(F)cc2)sc2nc3c(cc12)CCCC3	70.2%
O=C(c1ccc(Cl)cc1)C(NCCO)c1ccc(Cl)cc1 (stereo not given)	86.9% and 116%
Cc1c(C(=O)OC(=NC2CCCCC2)NC2CCCCC2)sc2c1c(=O)nc1c(C#N)n[nH]n12	124%
COc1cnc2c(c1)C(=O)c1c-2n(CCCN2CCN(C)CC2)c(=O)c2cc([N+](=O)[O-])ccc12	-54% (active)
COc1ccc(NC(=O)c2cc3ccccc3nc2Nc2cc(OC)c(OC)c(OC)c2)cc1	67.3%
NC1=NC(=O)C(c2ccccc2)(c2ccccc2)S1	97.9%
COc1ccc(C2C(C#N)=C(N)Oc3c2ccc2ccccc32)cc1 (stereo not given)	22.9%
Cc1sc(N=Nc2ccc(N(C)C)cc2)[n+]([O-])c1C	92.7%
CCOC(=O)c1c(/C=C/C(=O)O)nc2ccccc2c1/C=C/c1ccccc1	8.28% (active)
O=C(Nc1ccc2ncnc(Nc3ccc(F)c(Cl)c3)c2c1)c1ccccc1	82.2%
